These results are taken from the supplement of paper PMC6555819.

The test system of the first experiment is PPARa:RXRa (NR concentration 270 nM, RXRa partner concentration 90 nM). Nature of the experiment: PBM binding z-score (relative to random genomic background probes); higher = stronger binding; sequences stand for … in GC…GCGATTGACAGCGTAGAATGAAGG
A digest of the protocol:
(§1)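 Scanned fluorescence from custom Agilent 4×180K protein-binding microarrays was regression-normalized. Binding z-scores use random background probes as reference. Ligand-free nuclear receptor dimers were incubated on the arrays for 1 h and detected with antibodies against each partner (one per run).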
The sequence TCTTGTAGATTAGCAGGTTAAGAAAGCTGGCCAA registered a PBM binding z-score of 0.897.
CGAACTAGGTCAGAACAGGACAGTGAAGGATGAT displayed a PBM binding z-score of 2.78.
Sequence CCTACTGGCCCAAAGGTCATTGATTCCAATGCTC showed a PBM binding z-score of 5.27.
As for CGAACCAGGGCATGAGTTGATAGCAAATGCCGAT, the PBM binding z-score was 0.552.
For TTCCCAAGGTGAAAGGTCGTTGATGCACGCCTTG, the PBM binding z-score came to 5.44.
Take CCTGCTACGTCATGGTCAGCTAATCTACAGTATG: the PBM binding z-score was -0.4.
With TCGAGTAGGTTACCAATGAGGCATTCAGCTTTCT, the PBM binding z-score was 1.
Regarding AGTCAAAGTTCATCTAGGTAACGTACGATATGCT, the PBM binding z-score worked out at 5.05.
With TCTAGGTGGTCACGGAGGTCACACACGACGGGTA, the PBM binding z-score was found to be 4.01.
Sequence ACTAGCAGGCCAAGGGTCACCCAAGATTAGTCCG displayed a PBM binding z-score of 5.01.
On to GATACAGTGTCAGCTAGAGGCCAGAGTATGGAAA, for which the PBM binding z-score was -0.257.
In the case of CCTTCTGGGCCATCAGGTCATTGATATCAACGTT, the PBM binding z-score stood at 2.69.
Consider TCTTGTAGATAAACAGGAGGTTAAGAAAGATCGA, for which the PBM binding z-score was determined as 1.27.
Same read-out and setting: to CCTACTGGGCCAAGGGTCATTGATTCCAATGCTC belongs 5.27; to GCTTGGAGATCAAGGTTAAGAAAGACTAAGCTAA, 1.57.
Regarding ATCTCTAGGTAAGACTCAGTTCAGCGAAGAACGC, the PBM binding z-score came to 0.278.
With TCTAGTTTGTCACGGAGGTCACACACGACGGGTA, the PBM binding z-score worked out at 3.88.
TCTGGTAGATCAAGCAGGTTAAGAAAGCCTGAGT came in with a PBM binding z-score of 0.171.
TTACCAAGGTGAGCTGAGGCCGTTGATCCAACTC: the PBM binding z-score is 0.236.
Regarding TCTTGTAGCTCAATAGAGGTTAAGAAAGTGCGCT, the PBM binding z-score was 1.52.
Consider ATCTCTAGGGAACCAAGTTCAGTGAATGCCGAAC, for which the PBM binding z-score came to 0.00792.
TCTATTAGTTGAAGGACAACCGACGAGTCCGTTT: the PBM binding z-score amounted to 0.754.
With ACTAGCAGGCCAAGTTGGGGTCACTCAAACAAAG, the PBM binding z-score is 4.63.
In turn, TTACCAATGTGAGCTGAGGTCGTTGATCCAACTC registered a PBM binding z-score of 0.851.
The same measure, in the same setting: next, TCATATAGGTAATACAGGTGAAAATCGGCATCTA: 2; TCTGCTAGGTCTGTTGGTCAGCTAACGAGCTGCC: -0.204.
Regarding TCTAGTTGGTCACGGAGGTCAAACACGACGGGTA, the PBM binding z-score amounted to 4.39.
For the sequence TCATTTAGGTAAAAGGTGAAAGTCGGTGTGGTAA, the PBM binding z-score was found to be 5.05.
CGTCCAAGGTCAGAGAGGGCAGTGAATGCCGAGT came in with a PBM binding z-score of 4.26.
On the same count and under the same terms, to AATACAGGGTCACTAGGCCAGACTAGGTACGAAT belongs 5.84.
Turning to ACTTACGGGCCAACGAGGTTATAGCACGCGTATA, the PBM binding z-score was 1.16.
CACCCTAGGTCAGGGCCAGTATAGGAGGAACGTT registered a PBM binding z-score of 2.24.
With CGAACTAGGTCGTTGACAGGACAGTGAATAGTAA, the PBM binding z-score stood at 1.98.
The same measure, in the same setting: to TCGAGTAGGTTACCAAAGGGGCATTCAGCTTTCT belongs 1.41.
For the sequence TCTTGTAGACCAGCAGGTTAAGAAAGCTGGCCAA, the PBM binding z-score turned out to be 0.558.
Consider CCTATTAGTTGACCATAAGGGCAGCCGAAGCTCG, for which the PBM binding z-score was found to be 0.0636.
As for CATACATGGTCAGCTAGGCCAGAGTAGGGACGGC, the PBM binding z-score was -1.12.
The sequence TCTTGTAGATCAATAGAGTTTAAGAAAGTGCGCT showed a PBM binding z-score of 0.514.
The sequence AGAATGAGGTTATACGTAGATAAGGGAAGAAAGT registered a PBM binding z-score of 3.3.

A further experiment relates to PPARg:RXRa (NR concentration 180 nM, RXRa partner concentration 90 nM). The description is as above. A digest of the protocol: as §1
In the case of TCTTGTAGATTAGCAGGTTAAGAAAGCTGGCCAA, the PBM binding z-score is -0.494.
CGAACTAGGTCAGAACAGGACAGTGAAGGATGAT returned a PBM binding z-score of 4.94.
Consider CCTACTGGCCCAAAGGTCATTGATTCCAATGCTC, for which the PBM binding z-score amounted to 7.37.
Still for that read-out and setting: next, CGAACCAGGGCATGAGTTGATAGCAAATGCCGAT: 1.15; TTCCCAAGGTGAAAGGTCGTTGATGCACGCCTTG: 7.9.
Still for that read-out and setting: to CCTGCTACGTCATGGTCAGCTAATCTACAGTATG belongs 0.216; to TCGAGTAGGTTACCAATGAGGCATTCAGCTTTCT, 0.215.
Still for that read-out and setting: next, AGTCAAAGTTCATCTAGGTAACGTACGATATGCT: 6.7; TCTAGGTGGTCACGGAGGTCACACACGACGGGTA: 3.58; ACTAGCAGGCCAAGGGTCACCCAAGATTAGTCCG: 8.49.
On to GATACAGTGTCAGCTAGAGGCCAGAGTATGGAAA, for which the PBM binding z-score turned out to be 0.158.
Still for that read-out and setting: to CCTTCTGGGCCATCAGGTCATTGATATCAACGTT belongs 2.21.
In turn, TCTTGTAGATAAACAGGAGGTTAAGAAAGATCGA gave a PBM binding z-score of 0.346.
Sequence CCTACTGGGCCAAGGGTCATTGATTCCAATGCTC gave a PBM binding z-score of 10.2.
The sequence GCTTGGAGATCAAGGTTAAGAAAGACTAAGCTAA gave a PBM binding z-score of 0.135.
For ATCTCTAGGTAAGACTCAGTTCAGCGAAGAACGC, the PBM binding z-score came to 0.231.
Sequence TCTAGTTTGTCACGGAGGTCACACACGACGGGTA yielded a PBM binding z-score of 2.25.
TCTGGTAGATCAAGCAGGTTAAGAAAGCCTGAGT registered a PBM binding z-score of -0.556.
Still for that read-out and setting: to TTACCAAGGTGAGCTGAGGCCGTTGATCCAACTC belongs -0.296; to TCTTGTAGCTCAATAGAGGTTAAGAAAGTGCGCT, -0.424.
Still for that read-out and setting: next, ATCTCTAGGGAACCAAGTTCAGTGAATGCCGAAC: -0.0553; TCTATTAGTTGAAGGACAACCGACGAGTCCGTTT: 0.353.
Regarding ACTAGCAGGCCAAGTTGGGGTCACTCAAACAAAG, the PBM binding z-score was 1.63.
As to TTACCAATGTGAGCTGAGGTCGTTGATCCAACTC, the PBM binding z-score was -0.119.
As for TCATATAGGTAATACAGGTGAAAATCGGCATCTA, the PBM binding z-score was determined as 1.78.
TCTGCTAGGTCTGTTGGTCAGCTAACGAGCTGCC displayed a PBM binding z-score of -1.23.
On to TCTAGTTGGTCACGGAGGTCAAACACGACGGGTA, for which the PBM binding z-score stood at 3.25.
Turning to TCATTTAGGTAAAAGGTGAAAGTCGGTGTGGTAA, the PBM binding z-score came to 8.63.
CGTCCAAGGTCAGAGAGGGCAGTGAATGCCGAGT: the PBM binding z-score amounted to 2.13.
Regarding AATACAGGGTCACTAGGCCAGACTAGGTACGAAT, the PBM binding z-score is 7.65.
Sequence ACTTACGGGCCAACGAGGTTATAGCACGCGTATA returned a PBM binding z-score of 0.891.
In turn, CACCCTAGGTCAGGGCCAGTATAGGAGGAACGTT yielded a PBM binding z-score of 1.36.
With CGAACTAGGTCGTTGACAGGACAGTGAATAGTAA, the PBM binding z-score turned out to be 2.2.
On the same count and under the same terms, next, TCGAGTAGGTTACCAAAGGGGCATTCAGCTTTCT: 0.576.
The same measure, in the same setting: next, TCTTGTAGACCAGCAGGTTAAGAAAGCTGGCCAA: -0.5; CCTATTAGTTGACCATAAGGGCAGCCGAAGCTCG: 0.126; CATACATGGTCAGCTAGGCCAGAGTAGGGACGGC: 0.342.
On the same count and under the same terms, to TCTTGTAGATCAATAGAGTTTAAGAAAGTGCGCT belongs -0.0887; to AGAATGAGGTTATACGTAGATAAGGGAAGAAAGT, 2.47.
